In PubChem BioAssay:
Activity calls are given as the source filed them.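 The calls were made as follows: active = compounds killing one labelled cell type while sparing the other, by normalised counts and ratio limits, not self-fluorescent; inactive = the rest.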

Test: EMT-state selective cytotoxicity in co-culture – imaging, PC-3E GFP, TEM4-18 mCherry, primary screen (AID 1345086);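 also: cells exposed to compound for 72 h before imaging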;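 as to red/green cell ratio (normalised): normalised mesenchymal count divided by normalised epithelial count so high means epithelial killing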
Settings: PC-3E GFP / TEM4-18 mCherry co-culture, imaging cell counts, at 1 µM; for red/green cell ratio (normalised): actives lie on both sides, counts scaled to control wells, 1 = unselective
[1] = measured here: epithelial PC-3E GFP cell survival
[2] = measured here: mesenchymal TEM4-18 mCherry cell survival

| SMILES | red/green cell ratio (normalised) | normalised cell number [1] | normalised cell number [2] |
| --- | --- | --- | --- |
| COC(=O)/C=C/C(C)=C/C=C/C(C)=C/C=C/C=C(C)/C=C/C=C(C)/C=C/C(=O)O | 0.81 (inactive) | 1.29 | 1.05 |
| C[C@@H]1CC[C@H]2C(C)(C)C3CC12CC[C@@]3(C)O (stereo not given in full) | 0.98 (inactive) | 0.93 | 0.91 |
| CC(=O)C(C)(C)[C@H]1OC2CC[C@@]3(C)[C@@](O)(CC[C@H]4Cc5c([nH]c6ccccc56)[C@@]43C)C2=CC1=O (stereo not given in full) | 0.87 (inactive) | 1.15 | 1 |
| [N-]=[N+]=N[C@H]1[C@H](Sc2ccccc2)OC(CO)C(O)[C@@H]1O (stereo not given in full) | 0.98 (inactive) | 1.08 | 1.06 |
| C[C@H]1C[C@H](O)[C@H]2[C@@H](C=C[C@@](C)(O)[C@]2(C)C(=O)CCO)C1 | 0.95 (inactive) | 0.32 | 0.3 |
| C[C@H]1[C@H](C)CC[C@]2(C(=O)O)CC[C@]3(C)C(=CCC4[C@@]5(C)C[C@@H](O)[C@H](O)[C@@](C)(CO)C5CC[C@]43C)[C@H]12 (stereo not given in full) | 1.16 (inactive) | 0.97 | 1.13 |
| CC1OC(O[C@H]2/C=C/C=C/C=C/C=C/C=C/C=C/C=C/[C@H](C)[C@@H](O)[C@@H](C)[C@H](C)OC(=O)CC(O)CC(O)CCC(O)C(O)CC(O)C[C@]3(O)C[C@H](O)C(C(=O)O)C(C2)O3)C(O)[C@@H](N)C1O (stereo not given in full) | 1 (inactive) | 1.18 | 1.18 |
| O=c1c(O)cc([C@H]2Oc3cc(O)cc(O)c3C[C@H]2O)cc2c([C@H]3Oc4cc(O)cc(O)c4C[C@@H]3O)cc(O)c(O)c12 | 0.92 (inactive) | 1.03 | 0.95 |
| CC(=O)OCC1O[C@H](Sc2ccc(C)cc2)[C@@H]2[C@@H](OC(=O)N2C(C)=O)C1OC(C)=O (stereo not given in full) | 0.77 (inactive) | 1.36 | 1.05 |
| C/C1=C\[C@H](C)C[C@H](C)[C@@H](C)OC(=O)[C@H](Cc2ccccc2)NC(=O)[C@@H](C)C(=O)C(C)C1O (stereo not given in full) | 0.99 (inactive) | 1.08 | 1.06 |
| COC(=O)C[C@@H]1C2(C)C(=O)[C@@H](CC3=C4C=C(OC)O[C@@H](c5ccoc5)[C@]4(C)CCC32)[C@H](O)C1(C)C (stereo not given in full) | 1.13 (inactive) | 0.99 | 1.12 |
| C[C@@H]1C(=O)NC(Cc2ccccc2)C(=O)N2CCCC[C@H]2C(=O)O[C@H]([C@@H](C)CCCC[C@@H](C)O)C[C@H]1O (stereo not given in full) | 0.9 (inactive) | 1.03 | 0.93 |
| NC(=O)C[C@H](NC(=O)OCc1ccccc1)C(=O)O | 1.25 (inactive) | 0.87 | 1.08 |
| O=C(O)CC1OCc2c(O)cccc21 (stereo not given) | 0.47 (inactive) | 0.95 | 0.44 |
| COc1c(N2CC[C@@H](CN)C2)c(F)cc2c(=O)c(C(=O)O)cn(Cc3ccc(-c4ccccc4)cc3)c12 | 1.14 (inactive) | 0.86 | 0.98 |
| O=C1C=CC2=C3c4cc(O)c(O)cc4C[C@@]3(O)COC2=C1 | 1.29 (inactive) | 1.07 | 1.38 |
| Cc1ccc(S[C@H]2OC(COCc3ccccc3)C(O)[C@@H]3OC(=O)N[C@H]23)cc1 (stereo not given in full) | 1.07 (inactive) | 0.9 | 0.96 |
| C/C=C/c1cc2c(c(=O)o1)C(=O)[C@@H](O)[C@H](C)O2 | 1.02 (inactive) | 0.9 | 0.92 |
| O=C(NCC1O[C@@H](OC2C(NC(=O)c3ccccc3)C[C@@H](NC(=O)c3ccccc3)[C@H](OS(=O)(=O)O)[C@H]2OC2OC(COS(=O)(=O)O)C(OC3OC(CNC(=O)c4ccccc4)[C@@H](OS(=O)(=O)O)[C@H](OS(=O)(=O)O)[C@H]3NC(=O)c3ccccc3)C2OS(=O)(=O)O)[C@H](NC(=O)c2ccccc2)[C@@H](OS(=O)(=O)O)C1OS(=O)(=O)O)c1ccccc1 (stereo not given in full) | 0.97 (inactive) | 0.96 | 0.93 |
| OC[C@H]1O[C@H](OCCCc2ccc(O)cc2)[C@H](O)[C@@H](O)[C@@H]1O | 1.19 (inactive) | 0.9 | 1.07 |

| SMILES | red/green cell ratio (normalised) | normalised cell number [1] | normalised cell number [2] |
| --- | --- | --- | --- |
| Cc1ccc(S[C@H]2OC3COC(c4ccccc4)OC3[C@@H]3OC(=O)N[C@H]23)cc1 (stereo not given in full) | 1.55 (inactive) | 0.36 | 0.55 |
| COc1cc(CC(=O)O)c(C(C)=O)c(O)c1OC | 0.89 (inactive) | 1.18 | 1.06 |
| C[C@H]1[C@H](C)CC[C@]2(C(=O)O)CC[C@]3(C)C(=CCC4[C@@]5(C)C[C@@H](O)[C@H](O)[C@@](C)(CO)C5[C@H](O)C[C@]43C)[C@H]12 (stereo not given in full) | 1.27 (inactive) | 0.92 | 1.17 |
| CC(C)=CCC[C@H](C)[C@H]1CC[C@]2(C)C[C@@H]3C(C)=CC(=O)[C@@H]3/C(C=O)=C\C[C@@H]12 | 0.9 (inactive) | 1.16 | 1.04 |
| C=C1[C@@H](C)C2[C@H](Cc3c[nH]c4ccccc34)NC(=O)[C@]23C(=O)/C=C/[C@H](O)C(=O)/C(C)=C/[C@@H](C)C/C=C/[C@H]3[C@@H]1O (stereo not given in full) | 1.13 (inactive) | 0.96 | 1.08 |
| C=C1OC(=O)[C@]2([C@H](C)C=C[C@H](O)[C@@H]2O)[C@@H]1O | 0.98 (inactive) | 1 | 0.99 |
| Cc1ccc([C@H](C)CC(=O)N2C(=S)O[C@H]3Cc4ccccc4[C@H]32)cc1 | 0.95 (inactive) | 1.05 | 1 |
| O=C(O)CCC(=O)OC1C(CO)O[C@H](Sc2ccccc2)[C@H]2NC(=O)O[C@@H]12 (stereo not given in full) | 1.26 (inactive) | 0.84 | 1.06 |
| CCN1CC(CCN2CCOCC2)C(C(c2ccccc2)c2ccccc2)C1=O (stereo not given) | 0.72 (inactive) | 1.12 | 0.81 |
| C=C1OC(=O)[C@]2([C@H](C)C=CC(=O)[C@H]2O)[C@H]1O | 1.05 (inactive) | 1.08 | 1.14 |
| C=CC(C)(C)c1cccc2[nH]c3c(c12)C[C@@H]1CC[C@@]2(O)C4=CC(=O)[C@@H]5O[C@@]4(CC[C@]2(C)[C@@]31C)CC5(C)C | 1 (inactive) | 1.11 | 1.11 |
| C/C(=C\CO)CC[C@H](C)CCC[C@H](C)CCCC(C)C | 1.12 (inactive) | 0.97 | 1.09 |
| COc1cc(O)c2c(=O)c(OC)c(-c3ccc(OC)c(OC)c3)oc2c1 | 1.03 (inactive) | 0.82 | 0.85 |
| Nc1cc2ccccc2[nH]c1=O | 0.91 (inactive) | 1.14 | 1.04 |
| CCCCCCCCCCCC[C@H](C(=O)O)[C@@H](C)C(=O)O | 1.15 (inactive) | 0.84 | 0.97 |
| CC1(C)S[C@@H]2[C@H](NC(=O)C(N)c3ccc(O)cc3)C(=O)N2[C@H]1C(=O)O (stereo not given in full) | 0.84 (inactive) | 1.22 | 1.02 |
| CC(=O)O[C@H]1C[C@@]2(C)C(CCC3[C@@]4(C)C=CC(=O)[C@@H](C)C4[C@H](OC(C)=O)C(=O)[C@@]32C)/C1=C(/CCC=C(C)C)C(=O)O (stereo not given in full) | 0.99 (inactive) | 0.92 | 0.91 |
| O=C(O)C1CCN(C(=O)OCc2ccccc2)CC1 | 1.04 (inactive) | 0.9 | 0.94 |
| CC(C)=CCCC(C)[C@@H]1CC[C@]2(C)C3=C(CC[C@@]12C)C1(C)CC[C@H](O)C(C)(C)C1CC3 (stereo not given in full) | 0.9 (inactive) | 1.09 | 0.98 |
| C[C@@]1(N)CCCCCN(c2c(F)cc3c(=O)c(C(=O)O)cn(C4CC4)c3c2Cl)C1 | 1.03 (inactive) | 0.97 | 1 |

| SMILES | red/green cell ratio (normalised) | normalised cell number [1] | normalised cell number [2] |
| --- | --- | --- | --- |
| CC(=O)OCC1O[C@H]2OC(=O)NC2[C@@H](OC(C)=O)C1OC(C)=O (stereo not given in full) | 0.82 (inactive) | 1.33 | 1.08 |
| CC[C@H](CCC(C)[C@H]1CCC2C3CCC4C[C@@H](O)CC[C@]4(C)C3CC[C@@]21C)C(C)C (stereo not given in full) | 1.11 (inactive) | 0.91 | 1.01 |
| COc1cc(/C=C/C(=O)O)cc(OC)c1 | 1.01 (inactive) | 0.91 | 0.93 |
| COC(=O)[C@@H](C)Oc1ccc(O)cc1 | 1.27 (inactive) | 0.93 | 1.18 |
| C=C1C/C=C(\C)CC[C@@H]2[C@@H]1CC2(C)C | 1.09 (inactive) | 0.98 | 1.07 |
| CC[C@@H](C)CC(=O)N1C(=S)O[C@@H]2Cc3ccccc3[C@@H]21 | 0.94 (inactive) | 1.12 | 1.05 |
| O[C@@H]1[C@H](O)CO[C@H]1O | 0.77 (inactive) | 1.11 | 0.86 |
| CC(=O)O[C@H]1CC[C@@]2(C)C(=CCC3C2CC[C@@]2(C)C3CC[C@@H]2C(C)CCCC(C)C)C1 (stereo not given in full) | 1.16 (inactive) | 0.99 | 1.15 |
| COC(=O)C[C@H]1C(C)(C)C(=O)[C@@H]2CC3=C4CC(=O)O[C@@H](c5ccoc5)[C@]4(C)CCC3C1(C)C2=O (stereo not given in full) | 1.01 (inactive) | 0.78 | 0.78 |
| O=c1c(O)c(-c2ccccc2)oc2cc(O)cc(O)c12 | 0.9 (inactive) | 1.07 | 0.96 |
| CCC(=O)O[C@]1(C(=O)SCF)[C@H](C)CC2C3CC(F)C4=CC(=O)C=C[C@]4(C)C3(F)[C@@H](O)C[C@@]21C (stereo not given in full) | 1.04 (inactive) | 0.87 | 0.9 |
| CC(C)CC1C(=O)OC(C(C)C)C(=O)N(C)C(C(C)C)C(=O)OC(C(C)C)C(=O)N(C)C(C(C)C)C(=O)OC(C(C)C)C(=O)N1C (stereo not given) | 0.99 (inactive) | 1.17 | 1.15 |
| COCC1O[C@@H](OC)[C@@H](OCc2ccccc2)[C@@H](OCc2ccccc2)C1O (stereo not given in full) | 0.86 (inactive) | 1.18 | 1.01 |
| CC(=O)OC1(C)CC[C@@]23CC1C(C)(C)[C@@H]2CC[C@H]3C (stereo not given in full) | 0.99 (inactive) | 1.16 | 1.15 |
| CCSC(SCC)[C@@H]1NC(=O)O[C@H]1[C@H](O)[C@H](O)CO | 1 (inactive) | 1.12 | 1.12 |
| C[C@H]1C(=O)CCC2[C@]3(C)CC[C@@]4(C)C5CC(C)(C)CC[C@]5(C)CC[C@]4(C)C3CC[C@@]21C (stereo not given in full) | 1.06 (inactive) | 1.06 | 1.13 |
| COC(=O)c1cc(OC)cc(OC(=O)c2c(O)cc3cc(C)oc(=O)c3c2O)c1O | 0.92 (inactive) | 0.94 | 0.86 |
| C/C=C\C(=O)O[C@@H]1[C@H](O)[C@@H](O)CO[C@@H]1C | 1.01 (inactive) | 0.99 | 0.99 |
| CC1CC(=O)c2c(cc3c(-c4c(O)cc(O)c5c(O)c6c(cc45)OC(C)CC6=O)c(O)cc(O)c3c2O)O1 (stereo not given) | 0.92 (inactive) | 1.06 | 0.98 |
| O=C(NCC1O[C@@H](OC2C(NC(=O)c3ccccc3)C[C@@H](NC(=O)c3ccccc3)[C@H](OC3OC(COS(=O)(=O)O)[C@@H](OS(=O)(=O)O)[C@H](NC(=O)c4ccccc4)[C@H]3OS(=O)(=O)O)[C@H]2OS(=O)(=O)O)[C@H](OS(=O)(=O)O)[C@@H](OS(=O)(=O)O)C1OS(=O)(=O)O)c1ccccc1 (stereo not given in full) | 1.21 (inactive) | 0.96 | 1.16 |
